A number with no mark means an inactive call. Some of the results follow. Active and inactive are the calls of the source. Unless noted, no stated cut-off is given here; in the data, active means activation above about 24%; inactive means the rest.

The record followed here is PubChem BioAssay.

Experiment [1] deals with Peroxisome proliferator-activated receptor gamma (Homo sapiens) (UniProt P37231). Description: retested PPARg-SRC-2 recruitment enhancers – biochemical, HTS, confirmation (AID 1297; in the data active means activation above about 22%;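 further: 0% = vehicle alone and 100% = reference agonist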). Particulars: biochemical SRC-2 recruitment by PPARgamma; at 8 µM; hits give high values.
Sequence of Peroxisome proliferator-activated receptor gamma (Homo sapiens) (P37231 whole entry, looked up): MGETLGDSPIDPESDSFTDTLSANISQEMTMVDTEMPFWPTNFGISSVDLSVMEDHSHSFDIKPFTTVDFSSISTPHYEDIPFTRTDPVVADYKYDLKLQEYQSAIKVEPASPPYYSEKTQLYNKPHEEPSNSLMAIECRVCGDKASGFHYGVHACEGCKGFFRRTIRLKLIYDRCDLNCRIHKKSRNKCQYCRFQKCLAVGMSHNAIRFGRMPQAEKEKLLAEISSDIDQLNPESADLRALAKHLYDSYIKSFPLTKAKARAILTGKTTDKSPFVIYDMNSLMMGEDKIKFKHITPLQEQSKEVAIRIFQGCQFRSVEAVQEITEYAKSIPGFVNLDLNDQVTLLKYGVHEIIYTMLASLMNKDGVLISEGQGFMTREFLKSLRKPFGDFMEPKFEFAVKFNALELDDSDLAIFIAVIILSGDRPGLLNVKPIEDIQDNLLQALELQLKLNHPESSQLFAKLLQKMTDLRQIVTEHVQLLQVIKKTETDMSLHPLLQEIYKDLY
For experiment [2] the target is unchanged. Description: retest of SRC-1 recruitment enhancers for PPARgamma – biochemical, confirmation (AID 1300; in the data active means activation above about 20%;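 further: 0% = vehicle wells and 100% = reference agonist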). The settings on record: PPARgamma–SRC-1 coactivator recruitment biochemical assay; at 8 µM; hits give high values.
Experiment [3] concerns the target Peroxisome proliferator-activated receptor gamma (Homo sapiens) + Nuclear receptor coactivator 3 (Homo sapiens) (UniProt P37231+Q9Y6Q9). Description: agonists promoting SRC-3 binding to PPARgamma – biochemical, confirmation (AID 1301).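 Further: 0% = vehicle wells and 100% = reference agonist.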 The settings on record: biochemical PPARgamma-SRC-3 coactivator recruitment, agonist mode; at 8 µM; hits give high values.
In experiment [4] the target is Oxysterols receptor LXR-beta (Homo sapiens) (UniProt P55055). Description: nonspecific reporter activation via LXR – cell-based, luminescence, HEK293, H. contortus campaign, counter-screen for hcDAF-12 agonist project, confirmation (AID 743027;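 active means mean percent activation of the reporter above a cutoff set as the average over tested compounds plus their standard deviation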). The settings on record: HEK293 Gal4-LXR tk-luc reporter, 24 h, at 6.8 µM, hits give high values, normalized: DMSO 0%, positive control 100%.
Sequence of Oxysterols receptor LXR-beta (Homo sapiens) (P55055 whole entry, looked up, the tested form may be a part): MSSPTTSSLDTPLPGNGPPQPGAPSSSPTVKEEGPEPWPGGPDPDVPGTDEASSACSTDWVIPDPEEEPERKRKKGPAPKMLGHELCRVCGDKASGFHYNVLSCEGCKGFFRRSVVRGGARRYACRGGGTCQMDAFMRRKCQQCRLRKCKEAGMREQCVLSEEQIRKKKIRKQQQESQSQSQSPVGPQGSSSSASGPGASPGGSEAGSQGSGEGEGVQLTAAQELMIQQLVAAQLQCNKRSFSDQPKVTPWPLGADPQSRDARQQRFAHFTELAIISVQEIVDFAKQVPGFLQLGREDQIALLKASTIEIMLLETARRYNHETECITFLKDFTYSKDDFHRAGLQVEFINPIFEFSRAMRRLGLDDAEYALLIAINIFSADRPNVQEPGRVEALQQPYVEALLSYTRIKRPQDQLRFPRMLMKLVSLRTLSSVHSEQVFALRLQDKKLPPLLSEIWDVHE

For experiment [5], the system named is Nuclear hormone receptor DAF-12 (Haemonchus contortus). Description: hcDAF-12 luciferase reporter activation, retest – cell-based, luminescence, HEK293, lit1-tk-luc, triplicate, confirmation (AID 743032;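 active means mean activation across triplicate tests above the threshold derived from the earlier primary screen, cut at about 5.5% in these data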;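 further: 0% = DMSO only wells and 100% = 3 µM Δ7-dafachronic acid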). Particulars: HEK293 hcDAF-12 lit1-tk-luc reporter, at 6.8 µM, hits give high values, % of Δ7-dafachronic acid response.
Experiment [6] deals with Sphingosine 1-phosphate receptor 4 (Homo sapiens) (UniProt O95977). Description: blockers of human S1P4 signalling – cell-based, confirmation (AID 1524; in the data active means inhibition above about 30%). Particulars: S1P4-expressing cell line, antagonist mode, reporter read-out; at 4.98 µM; hits give high values.
Sequence of Sphingosine 1-phosphate receptor 4 (Homo sapiens) (O95977 whole entry, looked up): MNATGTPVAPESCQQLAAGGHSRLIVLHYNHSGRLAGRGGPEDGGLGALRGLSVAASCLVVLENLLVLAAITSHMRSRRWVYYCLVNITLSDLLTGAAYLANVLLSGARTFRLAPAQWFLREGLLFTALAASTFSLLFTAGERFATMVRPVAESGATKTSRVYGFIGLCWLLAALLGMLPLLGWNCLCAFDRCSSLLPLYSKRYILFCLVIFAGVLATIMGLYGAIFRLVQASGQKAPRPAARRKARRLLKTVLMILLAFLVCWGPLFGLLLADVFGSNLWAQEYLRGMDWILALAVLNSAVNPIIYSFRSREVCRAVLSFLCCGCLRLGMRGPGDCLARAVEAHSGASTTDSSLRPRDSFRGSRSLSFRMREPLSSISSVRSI
Experiment [7] deals with Sphingosine 1-phosphate receptor 1 (Homo sapiens) (UniProt P21453). Description: blockade of human S1P1 receptor – cell-based, counter-screen for S1P4 antagonist project (AID 1564; in the data active means inhibition above about 40%;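 further: receptor stimulated with S1P near its EC80; 0% = agonist stimulated wells and 100% = vehicle only wells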). The settings on record: cell-based S1P1 antagonist counterscreen, at 4.98 µM, hits give high values.
Sequence of Sphingosine 1-phosphate receptor 1 (Homo sapiens) (P21453 whole entry, looked up): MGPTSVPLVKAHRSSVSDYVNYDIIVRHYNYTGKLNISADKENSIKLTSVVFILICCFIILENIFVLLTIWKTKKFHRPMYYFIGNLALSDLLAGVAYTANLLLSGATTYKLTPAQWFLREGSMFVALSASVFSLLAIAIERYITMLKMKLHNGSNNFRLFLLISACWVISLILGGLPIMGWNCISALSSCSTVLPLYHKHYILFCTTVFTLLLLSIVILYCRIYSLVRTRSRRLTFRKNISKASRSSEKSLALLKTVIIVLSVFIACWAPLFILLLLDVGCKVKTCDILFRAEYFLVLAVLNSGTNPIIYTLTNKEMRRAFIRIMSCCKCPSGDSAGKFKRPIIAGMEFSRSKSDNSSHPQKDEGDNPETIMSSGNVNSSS
The test system of experiment [8] is Fam108b (Abhd17b) serine hydrolase [Mus musculus]. Description: inhibition of Fam108b (Abhd17b) hydrolase – biochemical, fluorescence polarization, triplicate, counter-screen for RBBP9 inhibitor project, confirmation (AID 1978;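 active means inhibition above a limit from the primary screen, the mean over all compounds plus 3 SD, cut at about 19% in these data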;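 further: 0% = median of active Fam108b wells and 100% = catalytically dead S170A mutant; inhibitors free the probe so polarization falls as inhibition rises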). Particulars: recombinant Fam108b, FP-Rh probe fluorescence polarization; at 9.51 µM; hits give high values.
The target of experiment [9] is Bcl-2-like protein 1 (Homo sapiens) (UniProt Q07817). Description: Bcl-xL BH3-peptide displacement, hit confirmation – biochemical, fluorescence polarization, counter-screen for MCL1 inhibitor project (AID 2166;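 active means inhibition above a cutoff equal to the mean inhibition of all tested compounds plus 3 SD, cut at about 30% in these data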). Particulars: GST-Bcl-xL / FITC-Bim BH3 peptide FP binding; at 10.9 µM; hits give high values.
In experiment [10] the target is Induced myeloid leukemia cell differentiation protein Mcl-1 (Homo sapiens) (UniProt Q07820). Description: MCL1-BIM peptide interaction disruptors – biochemical, fluorescence polarization, triplicate, confirmation (AID 2168;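 active means inhibition above the average of all tested compounds plus 3 SD, cut at about 40% in these data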;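 further: 0% = DMSO wells and 100% = unlabeled Bim-BH3 control peptide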). The settings on record: GST-MCL1 / FITC-Bim-BH3 fluorescence polarization; at 10.9 µM; hits give high values.
Sequence of Induced myeloid leukemia cell differentiation protein Mcl-1 (Homo sapiens) (Q07820 whole entry, looked up): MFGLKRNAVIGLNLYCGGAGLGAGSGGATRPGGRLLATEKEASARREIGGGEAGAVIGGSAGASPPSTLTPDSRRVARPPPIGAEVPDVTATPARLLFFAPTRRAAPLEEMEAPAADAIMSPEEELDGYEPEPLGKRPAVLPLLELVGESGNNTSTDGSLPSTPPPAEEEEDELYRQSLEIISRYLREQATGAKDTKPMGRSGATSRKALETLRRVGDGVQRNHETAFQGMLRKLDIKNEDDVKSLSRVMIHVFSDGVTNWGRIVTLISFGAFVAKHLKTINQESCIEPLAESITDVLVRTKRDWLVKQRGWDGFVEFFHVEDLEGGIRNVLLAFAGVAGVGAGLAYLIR
Experiment [11] addresses Galanin receptor type 2 (Homo sapiens) (UniProt O43603). Description: blockers of human galanin receptor 2 – cell-based, confirmation (AID 866; in the data active means inhibition above about 27%;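 further: cells stimulated with galanin at about its EC80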). Particulars: GALR2-expressing cells, antagonist mode, at 4 µM, hits give high values.
A short description of experiment [12]: nonspecific BLA reporter inhibition – CHO NFAT-bla cells, FRET readout, counter-screen for GALR2 antagonist project, confirmation (AID 867;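 active means inhibition above the mean inhibition across tested compounds plus 3 SD, cut at about 27% in these data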;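 further: 0% = 500 nM thapsigargin stimulated wells and 100% = unstimulated BSA only wells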). The settings on record: beta-lactamase FRET, thapsigargin-stimulated, at 4.2 µM, hits give high values.
Experiment [13] concerns the target Neuropeptide Y receptor type 2 (Homo sapiens) (UniProt P49146). Description: human Y2 receptor positive modulation or activation – cell-based, confirmation (AID 1539; in the data active means activation above about 33%). The settings on record: cell-based NPY-Y2 potentiator/agonist assay; at 3.6 µM; hits give high values.
The target of experiment [14] is Neuropeptide Y receptor type 1 (Homo sapiens) (UniProt P25929). Description: human Y1 receptor positive modulation or activation – cell-based, fluorescence, counter-screen for NPY-Y2 potentiator project (AID 1651; in the data active means activation above about 45%;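 further: cells stimulated with submaximal NPY then isoproterenol with phosphodiesterase inhibitor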). The settings on record: Y1 HEK293-CNG cells, membrane potential fluorescence; at 3.6 µM; hits give high values.
Sequence of Neuropeptide Y receptor type 1 (Homo sapiens) (P25929 whole entry, looked up): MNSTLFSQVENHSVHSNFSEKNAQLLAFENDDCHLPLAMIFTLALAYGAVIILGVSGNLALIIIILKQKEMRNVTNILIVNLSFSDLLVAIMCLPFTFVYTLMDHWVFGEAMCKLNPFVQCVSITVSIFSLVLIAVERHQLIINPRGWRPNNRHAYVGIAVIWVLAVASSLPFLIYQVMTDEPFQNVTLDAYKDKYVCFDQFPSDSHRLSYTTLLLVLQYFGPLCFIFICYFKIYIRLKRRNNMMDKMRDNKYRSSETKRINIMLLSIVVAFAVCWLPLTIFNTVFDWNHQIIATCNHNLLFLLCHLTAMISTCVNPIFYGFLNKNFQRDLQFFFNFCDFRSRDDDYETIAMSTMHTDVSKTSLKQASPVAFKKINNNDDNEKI
The target is the same in experiment [15]. Description: human Y1 receptor agonism, CNGC membrane potential – cell-based, fluorescence, selectivity assay for NPY-Y2 potentiator project (AID 1702;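 active means activation above the mean of DMSO-only control wells plus 3 SD, cut at about 18% in these data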;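 further: cells stimulated with 1 µM isoproterenol plus the PDE inhibitor Ro 20-1724; 0% = isoproterenol with DMSO and no NPY and 100% = 40 nM NPY; Y1 agonists lower the membrane potential dye signal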). Particulars: HEK293 Y1-CNGC, at 3.6 µM, hits give high values.
Experiment [16] is described as follows: blockers of isoproterenol-driven CNG channel signal – cell-based, HEK293-CNG parental, membrane potential fluorescence, counter-screen for NPY-Y2 potentiator project (AID 1703;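 active means inhibition above the control-well mean plus 3 SD of those wells, cut at about 22% in these data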;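 further: 0% = DMSO with isoproterenol and 100% = DMSO without isoproterenol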). The settings on record: isoproterenol cAMP, at 3.6 µM, hits give high values.
In experiment [17] the target is Neuropeptide Y receptor type 2 (Homo sapiens) (UniProt P49146). Description: agonism at human Y2 receptor without NPY – cell-based, fluorescence, counter-screen for NPY-Y2 potentiator project (AID 1710;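 active means activation above the mean of solvent-only control wells plus 3 SD, cut at about 10% in these data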;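 further: cells stimulated by isoproterenol with no NPY added so direct agonism is tested; 0% = DMSO with isoproterenol alone and 100% = NPY at EC100 plus isoproterenol; agonism lowers probe fluorescence through less cAMP and CNG channel opening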). Particulars: HEK293 Y2/CNGC cells, membrane potential fluorescence, agonist mode; at 3.6 µM; hits give high values.
Sequence of Neuropeptide Y receptor type 2 (Homo sapiens) (P49146 whole entry, looked up): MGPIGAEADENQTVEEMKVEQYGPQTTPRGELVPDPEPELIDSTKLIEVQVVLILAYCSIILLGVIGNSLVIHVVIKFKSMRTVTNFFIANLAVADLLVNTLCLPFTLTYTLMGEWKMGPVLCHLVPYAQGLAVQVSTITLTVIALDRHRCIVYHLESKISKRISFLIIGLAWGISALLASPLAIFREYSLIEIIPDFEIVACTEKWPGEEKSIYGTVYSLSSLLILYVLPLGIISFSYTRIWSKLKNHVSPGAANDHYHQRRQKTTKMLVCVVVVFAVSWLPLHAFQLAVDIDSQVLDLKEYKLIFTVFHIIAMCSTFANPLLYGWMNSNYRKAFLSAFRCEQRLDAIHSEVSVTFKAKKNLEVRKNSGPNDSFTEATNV
Experiment [18] in a line: suppression of KLF5 promoter-driven luciferase – DLD-1 cells, luminescence, confirmation (AID 1834;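 active means inhibition above a set limit taken from the earlier primary screen, cut at about 63% in these data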;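 further: 0% = DMSO wells and 100% = LY294002 at 200 µM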). Particulars: DLD-1 KLF5 promoter firefly luciferase reporter, at 4 µM, hits give high values.
Experiment [19] can be described thus: IEC-6 intestinal cell killing – luminescence, triplicate, cytotoxicity control for KLF5 inhibitor project (AID 1905; in the data active means inhibition above about 23%;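 further: cells exposed to compounds for 48 hours before viability read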). Particulars: IEC-6 rat intestinal cells, viability luminescence; at 4 µM; hits give high values.
The target of experiment [20] is Oxytocin receptor (Homo sapiens) (UniProt P30559). Description: oxytocin receptor activation, retest of hits – fluorescence, CHO-OTR cells, triplicate, confirmation (AID 434963;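 active means mean activation above about 20% derived from the earlier single-dose screen, limit read from the data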;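 further: peak over minimum fluorescence ratio per well during a 100 second FLIPR read; 0% = DMSO alone and 100% = oxytocin high control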). Particulars: Fluo-8 calcium fluorescence, agonist, at 3 µM, hits give high values.
In experiment [21] the target is Vasopressin V1a receptor (Homo sapiens) (UniProt P37288). Description: activators of vasopressin V1R in CHO cells – cell-based, triplicate, fluorescence, counter-screen for OXTR agonist project (AID 434991;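 active means mean activation over triplicate exceeds the hit threshold set in the earlier primary screen, cut at about 20% in these data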;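 further: peak over basal fluorescence ratio within a 100 second read; 0% = DMSO alone and 100% = 3 nM vasopressin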). The settings on record: Fluo-8 calcium fluorescence, at 3 µM, hits give high values.
The target of experiment [22] is Nuclear receptor coactivator 3 (Homo sapiens) (UniProt Q9Y6Q9). Description: NCOA3 GAL4-fusion reporter inhibition – cell-based, luminescence, quadruplicate, confirmation (AID 588792;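 active means mean inhibition over 43.08%, the solvent-only control mean plus 3 SD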;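 further: 0% = DMSO treated cells and 100% = gossypol at 36 µM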). The settings on record: HEK293 GAL4-SRC3 luciferase reporter, at 3.6 µM, hits give high values.
Sequence of Nuclear receptor coactivator 3 (Homo sapiens) (Q9Y6Q9 whole entry, looked up, the tested form may be a part): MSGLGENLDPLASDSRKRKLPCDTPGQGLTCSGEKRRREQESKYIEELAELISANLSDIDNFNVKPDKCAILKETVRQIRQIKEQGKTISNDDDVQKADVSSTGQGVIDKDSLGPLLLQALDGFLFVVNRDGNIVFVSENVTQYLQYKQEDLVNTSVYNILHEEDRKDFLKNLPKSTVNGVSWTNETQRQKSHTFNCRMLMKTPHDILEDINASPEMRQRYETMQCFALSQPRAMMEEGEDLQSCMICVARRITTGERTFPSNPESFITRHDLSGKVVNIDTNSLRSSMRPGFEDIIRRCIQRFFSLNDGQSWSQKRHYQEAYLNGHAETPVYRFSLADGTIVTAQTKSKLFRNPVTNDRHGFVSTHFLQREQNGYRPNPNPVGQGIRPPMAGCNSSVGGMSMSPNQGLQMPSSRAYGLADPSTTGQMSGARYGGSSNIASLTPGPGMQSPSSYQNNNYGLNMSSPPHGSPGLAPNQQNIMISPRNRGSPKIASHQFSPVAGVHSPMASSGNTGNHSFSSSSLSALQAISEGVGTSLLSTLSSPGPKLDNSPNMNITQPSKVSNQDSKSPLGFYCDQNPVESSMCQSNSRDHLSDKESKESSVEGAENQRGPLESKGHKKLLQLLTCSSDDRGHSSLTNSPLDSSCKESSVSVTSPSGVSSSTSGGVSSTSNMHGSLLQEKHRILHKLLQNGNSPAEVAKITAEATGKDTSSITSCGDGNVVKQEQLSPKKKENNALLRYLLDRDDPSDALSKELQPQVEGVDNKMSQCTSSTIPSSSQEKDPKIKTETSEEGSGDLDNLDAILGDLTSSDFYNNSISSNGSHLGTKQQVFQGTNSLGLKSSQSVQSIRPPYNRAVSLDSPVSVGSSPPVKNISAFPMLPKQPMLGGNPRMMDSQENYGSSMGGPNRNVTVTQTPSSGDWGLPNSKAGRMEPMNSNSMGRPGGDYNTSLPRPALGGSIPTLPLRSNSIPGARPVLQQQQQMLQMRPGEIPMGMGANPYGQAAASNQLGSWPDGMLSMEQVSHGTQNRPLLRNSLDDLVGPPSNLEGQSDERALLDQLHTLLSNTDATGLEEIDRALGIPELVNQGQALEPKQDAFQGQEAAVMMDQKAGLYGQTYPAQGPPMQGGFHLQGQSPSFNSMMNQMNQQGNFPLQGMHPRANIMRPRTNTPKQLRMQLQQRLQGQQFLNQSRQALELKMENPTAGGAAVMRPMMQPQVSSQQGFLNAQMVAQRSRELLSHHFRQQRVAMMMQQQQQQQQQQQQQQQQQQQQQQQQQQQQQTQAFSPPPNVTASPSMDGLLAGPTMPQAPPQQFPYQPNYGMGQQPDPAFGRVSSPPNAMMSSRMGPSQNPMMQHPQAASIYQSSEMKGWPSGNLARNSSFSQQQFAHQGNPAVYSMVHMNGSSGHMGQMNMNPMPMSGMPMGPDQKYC
For experiment [23], the system named is transactivating tegument protein VP16 (Human herpesvirus 1), Gal4-VP16 luciferase reporter. Description: repression of VP16-driven luciferase reporter – cell-based, luminescence, high throughput, counter-screen for SRC3 inhibitor project (AID 588794; in the data active means inhibition above about 30%). Particulars: mammalian cells, at 3.6 µM, hits give high values.
For experiment [24], the target named is Nuclear receptor coactivator 1 (Homo sapiens) (UniProt Q15788). Description: NCOA1 GAL4-fusion reporter inhibition – cell-based, luminescence, quadruplicate, confirmation (AID 588820;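 active means mean inhibition above 46.68%, the untreated control wells mean plus 3 SD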;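 further: 0% = DMSO wells and 100% = gossypol 36 µM treated wells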). Particulars: HEK293 GAL4-SRC1 luciferase reporter, at 3.6 µM, hits give high values.
Experiment [25] is described as follows: repression of VP16-driven luciferase reporter – cell-based, luminescence, high throughput, counter-screen for SRC1 inhibitor project (AID 588824; in the data active means inhibition above about 25%). The settings on record: cell-based VP16 transactivation luciferase luminescence; at 3.6 µM; hits give high values.
The target of experiment [26] is Photoreceptor-specific nuclear receptor (Homo sapiens) (UniProt Q9Y5X4). Description: retest of NR2E3-NCOR disrupting agonists – cell-based, luminescence, CHO-S two-hybrid, confirmation (AID 624378;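 active means average inhibition above a cutoff equal to the mean inhibition of all tested compounds plus one SD, cut at about 70% in these data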;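 further: 0% = DMSO in NR2E3 cells and 100% = DMSO in cells lacking NR2E3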). Particulars: CHO-S mammalian two-hybrid NR2E3-NCOR, luciferase luminescence; at 3.98 µM; hits give high values.
Experiment [27] can be described thus: nonselective effects on VP16 transactivation – cell-based, luminescence, CHO-S, high throughput, counter-screen for NR2E3 agonist project, confirmation (AID 624379;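 active means mean inhibition above a cutoff equal to the average over all tested compounds plus one standard deviation, cut at about 70% in these data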;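 further: 0% = DMSO with VP16-transfected cells and 100% = DMSO with cells lacking VP16; higher means less reporter light so more repression of VP16 activity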). Particulars: CHO-S GAL4-VP16 luciferase reporter, at 3.98 µM, hits give high values.
A short description of experiment [28]: StAR promoter reporter inhibitors, counter-screen for LRH-1 inverse agonist project, cell-based, luminescence, high throughput (AID 651611; in the data active means inhibition above about 28%). The settings on record: StAR promoter luciferase reporter counterscreen, at 3.6 µM, hits give high values.
Experiment [29] deals with Nuclear receptor subfamily 5 group A member 2 (Homo sapiens) (UniProt O00482). Description: NR5A2 activity suppression in reporter cells – cell-based, luminescence, confirmation (AID 651613; in the data active means inhibition above about 42%;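 further: HEK293T cells co-transfected with LRH-1 and StAR promoter luciferase reporter; 0% = vehicle wells and 100% = parental cells lacking receptor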). The settings on record: cell-based LRH-1 luciferase reporter, inverse agonism; at 3.6 µM; hits give high values.
Experiment [30] concerns the target Steroidogenic factor 1 (Homo sapiens) (UniProt Q13285). Description: inverse agonism at SF1 nuclear receptor – cell-based, luminescence, high throughput, counter-screen for LRH-1 inverse agonist project (AID 651614; in the data active means inhibition above about 44%;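 further: cells cotransfected with StAR promoter reporter and SF1 expression vector; 0% = vehicle on cells with receptor and 100% = vehicle on cells lacking receptor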). The settings on record: cell-based SF1 luciferase reporter, at 3.6 µM, hits give high values.
Experiment [31] in a line: compounds suppressing VP16-driven luciferase signal – cell-based, luminescence, high throughput, counter-screen for LRH-1 inverse agonist project (AID 651615; in the data active means inhibition above about 33%). The settings on record: Gal4-VP16 luciferase reporter cells, at 3.6 µM, hits give high values.
A short description of experiment [32]: reduced OD of V66 E. coli with T4 gene 2 phage – absorbance, RecBCD inhibitor project, confirmation (AID 651982;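 active means mean inhibition over triplicates exceeding the hit threshold derived in the original primary screen, cut at about 11% in these data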). The settings on record: E. coli V66 + T4 2- phage, growth OD; at 11.9 µM; hits give high values.
Experiment [33] can be described thus: bacterial growth inhibition – absorbance, high throughput, counter-screen for RecBCD inhibitor project (AID 651983; in the data active means inhibition above about 20%;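 further: E. coli strain V66 grown with compound alone and no phage infection; 0% = bacteria with DMSO vehicle only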). The settings on record: E. coli viability, absorbance (OD) growth; at 11.9 µM; hits give high values.
A short description of experiment [34]: reduced optical density, T4-challenged addAB+ bacteria – absorbance, E. coli V3065, T4 phage, counter-screen for RecBCD inhibitor project, confirmation (AID 651984;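 active means mean inhibition above the solvent-only control wells' mean plus 3 SD, cut at about 22% in these data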;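 further: higher means less bacterial growth from phage killing when AddAB is blocked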). Particulars: E. coli expressing H. pylori AddAB + T4 phage, OD growth; at 11.9 µM; hits give high values; gene 2 mutant T4, recBCD-deleted host.
Experiment [35] can be described thus: VP16-driven transactivation reporter suppression – cell-based, luminescence, HEK293, counter-screen for COUP-TFII antagonist project (AID 687007; in the data active means inhibition above about 13%). Particulars: HEK293 Gal4-VP16 luciferase reporter, at 8.5 µM, hits give high values.
Experiment [36] addresses COUP transcription factor 2 (Homo sapiens) (UniProt P24468). Description: retest of COUP-TFII reporter suppressors – cell-based, luciferase reporter, HEK293, triplicate, confirmation (AID 687008;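 active means mean inhibition over three repeats above a set limit taken from the earlier primary screen, cut at about 38% in these data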;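 further: 100% = cells given the luciferase reporter alone without the COUP-TF2 vector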). The settings on record: HEK293 NGFI-A luciferase reporter, luminescence; at 8.5 µM; hits give high values.

Sequence of Peroxisome proliferator-activated receptor gamma (Homo sapiens) + Nuclear receptor coactivator 3 (Homo sapiens) (P37231 whole entry, looked up, the tested form may be a part): as the sequence (P37231 whole entry, looked up) above
Sequence of Peroxisome proliferator-activated receptor gamma (Homo sapiens) + Nuclear receptor coactivator 3 (Homo sapiens) (Q9Y6Q9 whole entry, looked up, the tested form may be a part): as the sequence (Q9Y6Q9 whole entry, looked up, the tested form may be a part) above

For the molecule `O=C(O)Cc1sc(-c2ccccc2)nc1-c1cccs1`, the values for the activation in [1], in [2] and in [3] were 42.6% (active), 34.7% (active) and 32.9% (active), respectively.

As to `CC(C(=O)N1CCOCC1)N1c2cccc3cccc(c23)S1(=O)=O` (configuration not stated), the activation in [1] is -0.94%; in experiment [2], 1.12%; in experiment [3], 1.88%.

Regarding `CC(=O)n1c(C=Nc2ccccc2)c(O)c2ccccc21`, the activation is 2.33% in experiment [1]; 0.42% in experiment [2]; 5.23% in experiment [3]; 0.1% in experiment [4]; 4.63% in experiment [5].

As to `CCc1c(C)nc2cc(-c3cccs3)[nH]n2c1=O`, the inhibition in experiment [6] is 5.18%; in experiment [7] it was 12.8%.

Take `CCN(CCCNC(=O)CSc1cc(=O)n(C)c2cc(Cl)ccc12)Cc1ccccc1`: the activation in experiment [1] was 29.4% (active); in experiment [2], 19.2%; in experiment [3], 20.4%.

For the molecule `CCn1c(SCC(=O)Nc2cccc(F)c2)nnc1-c1cc2cc(Br)ccc2o1`, the activation in [1] is 18%; in experiment [2], 15%; in experiment [3], 14.3%.

Consider `CNC(=S)N1N=C(c2ccccc2)CC1c1ccc(Br)cc1` (configuration not stated), for which the results for the activation in experiment [1], in experiment [2] and in [3] were 24.2% (active), 23.1% (active) and 17.2%, respectively.

On to `CCOC(=O)C1CCN(C(=O)CSc2cc(=O)n(C)c3ccccc23)CC1`, for which the activation was 38.9% (active) in experiment [1], 22.9% (active) in [2] and 24.4% (active) in experiment [3].

For the molecule `CSc1c(SCc2ccccc2)cnn(Cc2ccccc2)c1=O`, the activation in [1] was 34.4% (active); in experiment [2] it was 28.5% (active); in [3], 25.9% (active). The inhibition was 0.05% in [8], -5.91% in experiment [9] and -3.67% in experiment [10].

As to `Cc1nc(-c2ccccc2)sc1-c1nc(-c2ccccc2)ncc1S(=O)(=O)c1ccccc1`, the results for the activation in experiment [1], in experiment [2] and in [3] were 48.5% (active), 29.3% (active) and 22.7%, respectively.

As to `O=C(NC(Nc1nc2ccc([N+](=O)[O-])cc2s1)(C(F)(F)F)C(F)(F)F)c1ccccc1`, the inhibition was 99.4% (active) in [11]; 69.4% (active) in [12]; 64.5% (active) in experiment [6]; 26.4% in [7]; -2.45% in [16]; 83.7% (active) in experiment [18]. Also, the inhibition in [19] is 90.4% (active); in [22] it was 69.1% (active); in experiment [23], 84.5% (active); in experiment [24], 38.7%; in experiment [25] it was 84.3% (active); in [26], 98.5% (active). For the same molecule, the inhibition is 93.3% (active) in experiment [27]; 82.9% (active) in [28]; 105% (active) in experiment [29]; 93.3% (active) in experiment [30]; 86.8% (active) in [31]; 8% in [32]. The inhibition in experiment [33] is 10.7%; in [34], 11.3%; in experiment [35] it was 6.94%; in [36] it was 65.9% (active). The activation in experiment [13] was 30.6%; in experiment [14], -2.54%; in experiment [15] it was -9.19%; in experiment [17], 22.1% (active); in experiment [20] it was 13%; in [21] it was 8.96%.
